Data published in PubChem BioAssay (Tox21).
Unmarked numbers belong to inactive results. Records with an inconclusive call do not appear. Entries that show only a call come without a potency. Calls of active or inactive are those of the source. Unless noted, calls come from the whole dose curve.

Legend:
[1] = Nuclear factor erythroid 2-related factor 2/antioxidant responsive element (Nrf2/ARE) small molecule agonists: qHTS cell viability counter screen in human keratinocytes (AID 1919968; active = well fitted curve in the direction sought with a large enough effect in the repeat runs; an effect the other way counts as inactive or inconclusive; note: nearly all actives have a fitted effect of over 55% in size; note: potency is the fitted concentration of half-maximal effect)
How it was run: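 Viability counter-screen: KeratinoSens reporter cells, DMSO-delivered compounds, 23 h at 37 C, CellTiter-Fluor fluorescence.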

[2] = Nuclear factor erythroid 2-related factor 2/antioxidant responsive element (Nrf2/ARE) small molecule agonists: luciferase reporter gene qHTS assay in human keratinocytes (AID 1919969); note: nearly all actives have a fitted effect of over 35% in size; note: potency is the fitted concentration of half-maximal effect
[3] = biological target: Gonadotropin-releasing hormone receptor (Homo sapiens) (UniProt P30968); test: Human gonadotropin-releasing hormone receptor (GnRHR) small molecule agonists, calcium flux assay in GnRHR-HEK293 cells (AID 1920063); note: nearly all actives have a fitted effect of over 35% in size
How it was run: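 Tox21-format agonist screen using human GnRHR-expressing HEK293 cells and a fluorescent calcium dye; kinetic 3-min fluorescence reading after compound addition, 15-point concentration series run in triplicate.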

[4] = biological target: KiSS-1 receptor (Homo sapiens) (UniProt Q969F8); test: Human kisspeptin (KISS1R) small molecule agonists, calcium flux assay in KISS1R-HEK293 cells (AID 1920064; active = well fitted curve in the direction sought with a large enough effect in the repeat runs; an effect the other way counts as inactive or inconclusive)
How it was run: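 Intracellular calcium mobilization in KISS1R-HEK293 cells was recorded by fluorescence (Ex/Em 480/540) for 3 min following compound addition to cells pre-loaded 1 h with calcium dye.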

[5] = G protein-coupled receptor (GPCR) small molecule agonists, calcium flux assay: HEK293 wild type cell line counter screen (AID 1920065)
How it was run: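 In this agonist-mode screen, ATP is the positive control and DMSO the vehicle. Cells grow 18 h before a 1 h dye incubation at 37 C; signal is taken at Ex/Em 480/540 over 3 min.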

[6] = p53 small molecule agonists, cell-based qHTS assay with human liver microsomes (AID 1963577);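 note: p53 response element beta-lactamase reporter cells with liver microsomes plus NADPH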
How it was run: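 Reporter activation was measured by LiveBLAzer fluorescence intensity in p53RE-bla cells, which had been exposed to compounds for 16 h at 37 C alongside 0.5 mg/mL human liver microsomes and 0.5 mg/mL NADPH (final concentrations).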

[7] = p53 small molecule agonists, cell-based qHTS assay with rat liver microsomes (AID 1963578)
How it was run: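 Compound in DMSO added to p53RE-bla cells 5 h post-plating; rat microsomes/NADPH 0.5 mg/mL final; 16 h, 37 C; LiveBLAzer 2 h RT.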

[8] = p53 small molecule agonists, cell-based qHTS assay with human liver microsomes: qHTS cell viability counter screen (AID 1963579); note: nearly all actives have a fitted effect of over 45% in size; note: potency is the fitted concentration of half-maximal effect
How it was run: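 HLM-supplemented (0.5 mg/mL final) and NADPH-supplemented (0.5 mg/mL final) p53RE-bla cultures, 4,000 cells per well, were dosed with compounds in DMSO for 16 h at 37 C; luminescent ATP detection (CellTiter-Glo, 30 min, room temperature) quantified surviving cells.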

[9] = p53 small molecule agonists, cell-based qHTS assay with rat liver microsomes: qHTS cell viability counter screen (AID 1963580); note: nearly all actives have a fitted effect of over 45% in size; note: potency is the fitted concentration of half-maximal effect
How it was run: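 p53RE-bla HCT-116 cells were exposed 16 h at 37 C to compounds with rat liver microsomes (0.5 mg/mL) and NADPH (0.5 mg/mL). Viability was measured in the same wells as ATP content by CellTiter-Glo luminescence.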

[10] = p53 small molecule agonists, cell-based qHTS assay: qHTS cell viability counter screen (AID 1963581); note: nearly all actives have a fitted effect of over 45% in size
How it was run: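 Compounds are pinned onto HCT-116 p53RE-bla cells and left 16 h at 37 C. Following the reporter FRET read, ATP is quantified by CellTiter-Glo luminescence after 30 min at room temperature.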

[11] = biological target: 5-hydroxytryptamine receptor 2A (Homo sapiens) (UniProt P28223); test: 5-hydroxytryptamine receptor 2A (HTR2A) small molecule antagonists, cell-based qHTS assay (AID 1963586); note: nearly all actives have a fitted effect of over 45% in size; note: potency is the fitted concentration of half-maximal effect
How it was run: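 Antagonist-mode intracellular calcium assay: DOI (4 nM) added after 5 min compound pre-incubation at room temperature to dye-loaded HTR2A-CHO cells. Fluorescence followed for 3 min, sampled every second.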

[12] = biological target: 5-hydroxytryptamine receptor 2A (Homo sapiens) (UniProt P28223); test: 5-hydroxytryptamine receptor 2A (HTR2A) small molecule agonists, cell-based qHTS assay (AID 1963587); note: nearly all actives have a fitted effect of over 30% in size
How it was run: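 CHO cells stably expressing human HTR2A, plated 18 h, loaded with calcium dye 1 h at 37 C. Agonist mode: compounds added and intracellular calcium fluorescence recorded kinetically for 2 min at 1 sec intervals.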

[13] = biological target: Muscarinic acetylcholine receptor M1 (Homo sapiens) (UniProt P11229); test: Cholinergic receptor muscarinic 1 (CHRM1) small molecule antagonists, cell-based qHTS assay (AID 1963588); note: nearly all actives have a fitted effect of over 40% in size; note: potency is the fitted concentration of half-maximal effect
How it was run: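 CHRM1-CHO calcium-flux assay, antagonist mode. Cells were seeded 18 h, dye-loaded 1 h at 37 C and given compound for 5 min at RT, then acetylcholine was added at 50nM. FDSS fluorescence was read 3 min; 15 concentrations, three runs.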

[14] = biological target: Muscarinic acetylcholine receptor M1 (Homo sapiens) (UniProt P11229); test: Cholinergic receptor muscarinic 1 (CHRM1) small molecule agonists, cell-based qHTS assay (AID 1963589); note: nearly all actives have a fitted effect of over 35% in size
How it was run: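 Stable CHRM1-CHO cells (human receptor) were incubated 18 h, dye-loaded for 1 h at 37 C and exposed to test compounds for agonist activity, with calcium-dependent fluorescence followed kinetically.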

[15] = cAMP Responsive Elements (CRE) small molecule antagonists, cell-based qHTS assay (AID 1963591; active = well fitted inhibition curve with a large enough effect in the signal ratio in the repeat runs, not every such curve was filed as active; the % refers to the signal ratio)
How it was run: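 qHTS in CRE-bla HEK 293T cells: compound in DMSO, then 0.25 uM NKH477 (final), 3 h at 37 °C/5% CO2; beta-lactamase FRET read-out after 2 h substrate incubation.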

[16] = biological target: D(2) dopamine receptor (Homo sapiens) (UniProt P14416); test: Dopamine D2 receptor (DRD2) small molecule agonists, cell-based qHTS assay (AID 1963594); note: nearly all actives have a fitted effect of over 35% in size
How it was run: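 HEK293 cells stably expressing human DRD2, pre-treated with PDE inhibitor Ro20-1724 (0.1 mM final) and compound 10 min at room temperature, then stimulated with NKH477 (200nM […]) for 30 min. cAMP read by HTRF (665/620 nm).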

[17] = cAMP Responsive Elements (CRE) small molecule agonists, cell-based qHTS assay (AID 1963590)
How it was run: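 FRET-based beta-lactamase readout (LiveBLAzer B/G, 2 h RT) quantified CRE activation in HEK 293T CRE-bla cells after 3 h treatment with DMSO-dissolved compounds.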

[18] = biological target: Beta-2 adrenergic receptor (Homo sapiens) (UniProt P07550); test: Adrenergic beta2 receptor (ADRB2) small molecule antagonists, cell-based qHTS assay (AID 1963592); note: series mostly up to about 92 µM; nearly all actives have a fitted effect of over 50% in size
How it was run: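 Cells (CHO, stable ADRB2 overexpression) incubated 18-20hr at 37C; compounds added from DMSO; agonist mix (1nM isoproterenol, 100uM IBMX, 25uM Ro-20-1724) added; 0.5hr RT; d2-cAMP and anti-cAMP-cryptate added; 1hr RT; 665/615 nm read.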

[19] = biological target: Beta-2 adrenergic receptor (Homo sapiens) (UniProt P07550); test: Adrenergic beta2 receptor (ADRB2) small molecule agonists, cell-based qHTS assay (AID 1963593);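 note: CHO cells stably overexpressing human ADRB2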
How it was run: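 CHO cells stably over-expressing ADRB2 were plated overnight at 37C, then dosed with compounds plus a stimulation mix containing 100uM IBMX and 25uM Ro-20-1724 for 0.5hr at room temperature. cAMP was measured by HTRF competition, 1hr.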

[20] = biological target: D(2) dopamine receptor (Homo sapiens) (UniProt P14416); test: Dopamine D2 receptor (DRD2) small molecule antagonists, cell-based qHTS assay (AID 1963595; active = well fitted inhibition curve with a large enough effect in the signal ratio in the repeat runs, with a control signal flat; the % refers to the signal ratio; note: potency is the fitted concentration of half-maximal effect)
How it was run: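 HTRF cAMP read-out at 665 and 620 nm emission (340 nm excitation). Antagonist mode: compounds were tested against 12 nM quinpirole in DRD2-HEK293 cells, with 200 nM NKH477 raising cAMP and 0.1 mM Ro20-1724 blocking its breakdown.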

Sequence of Muscarinic acetylcholine receptor M1 (Homo sapiens) (P11229 whole entry, looked up): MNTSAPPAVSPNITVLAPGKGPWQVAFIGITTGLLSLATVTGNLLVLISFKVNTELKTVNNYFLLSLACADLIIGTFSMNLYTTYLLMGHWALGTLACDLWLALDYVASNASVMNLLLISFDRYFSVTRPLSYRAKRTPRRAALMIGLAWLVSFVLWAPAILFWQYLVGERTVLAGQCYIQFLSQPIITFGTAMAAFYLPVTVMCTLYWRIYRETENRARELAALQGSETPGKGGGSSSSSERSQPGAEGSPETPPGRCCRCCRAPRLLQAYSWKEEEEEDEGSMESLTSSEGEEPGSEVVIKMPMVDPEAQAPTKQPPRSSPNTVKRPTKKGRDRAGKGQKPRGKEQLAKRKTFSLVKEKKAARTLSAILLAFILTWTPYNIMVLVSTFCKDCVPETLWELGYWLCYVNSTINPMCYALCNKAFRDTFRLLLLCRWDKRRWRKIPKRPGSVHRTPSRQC
Sequence of Beta-2 adrenergic receptor (Homo sapiens) (P07550 whole entry, looked up): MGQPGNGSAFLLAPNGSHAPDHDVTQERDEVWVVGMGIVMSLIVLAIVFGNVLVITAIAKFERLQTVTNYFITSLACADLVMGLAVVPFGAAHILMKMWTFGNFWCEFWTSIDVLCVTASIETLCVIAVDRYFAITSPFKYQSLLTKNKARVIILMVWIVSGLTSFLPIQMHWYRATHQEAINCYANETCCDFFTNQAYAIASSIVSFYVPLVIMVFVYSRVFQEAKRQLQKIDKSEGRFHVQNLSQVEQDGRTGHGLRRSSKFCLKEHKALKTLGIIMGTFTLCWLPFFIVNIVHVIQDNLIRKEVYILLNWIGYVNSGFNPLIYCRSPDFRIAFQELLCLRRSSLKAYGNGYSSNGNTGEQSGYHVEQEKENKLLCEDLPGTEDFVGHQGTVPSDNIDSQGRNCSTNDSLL
Sequence of D(2) dopamine receptor (Homo sapiens) (P14416 whole entry, looked up): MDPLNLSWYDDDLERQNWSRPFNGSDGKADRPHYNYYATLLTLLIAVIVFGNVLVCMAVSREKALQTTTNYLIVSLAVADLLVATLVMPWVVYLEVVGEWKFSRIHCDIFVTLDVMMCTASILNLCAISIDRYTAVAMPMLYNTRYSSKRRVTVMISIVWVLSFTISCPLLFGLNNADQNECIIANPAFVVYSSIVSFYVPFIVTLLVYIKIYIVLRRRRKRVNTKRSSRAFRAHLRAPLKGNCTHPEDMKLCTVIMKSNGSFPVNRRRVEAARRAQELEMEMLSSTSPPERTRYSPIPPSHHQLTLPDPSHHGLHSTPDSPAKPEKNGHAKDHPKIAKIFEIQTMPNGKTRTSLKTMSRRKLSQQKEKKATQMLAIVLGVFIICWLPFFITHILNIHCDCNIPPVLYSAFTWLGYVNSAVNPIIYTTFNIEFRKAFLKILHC
Sequence of 5-hydroxytryptamine receptor 2A (Homo sapiens) (P28223 whole entry, looked up): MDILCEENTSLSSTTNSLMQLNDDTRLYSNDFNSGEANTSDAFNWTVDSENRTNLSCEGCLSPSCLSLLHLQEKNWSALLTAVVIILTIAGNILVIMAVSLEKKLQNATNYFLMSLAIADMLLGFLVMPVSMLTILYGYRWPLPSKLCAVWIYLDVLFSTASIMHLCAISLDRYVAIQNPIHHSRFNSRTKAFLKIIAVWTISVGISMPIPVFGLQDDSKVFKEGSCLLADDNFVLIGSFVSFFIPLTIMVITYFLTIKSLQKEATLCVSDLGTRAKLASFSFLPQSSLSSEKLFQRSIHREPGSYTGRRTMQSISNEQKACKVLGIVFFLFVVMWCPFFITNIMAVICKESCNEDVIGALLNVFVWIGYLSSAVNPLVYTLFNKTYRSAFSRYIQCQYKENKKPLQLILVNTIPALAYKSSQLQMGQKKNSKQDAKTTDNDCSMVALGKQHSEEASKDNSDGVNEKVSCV
Sequence of Gonadotropin-releasing hormone receptor (Homo sapiens) (P30968 whole entry, looked up): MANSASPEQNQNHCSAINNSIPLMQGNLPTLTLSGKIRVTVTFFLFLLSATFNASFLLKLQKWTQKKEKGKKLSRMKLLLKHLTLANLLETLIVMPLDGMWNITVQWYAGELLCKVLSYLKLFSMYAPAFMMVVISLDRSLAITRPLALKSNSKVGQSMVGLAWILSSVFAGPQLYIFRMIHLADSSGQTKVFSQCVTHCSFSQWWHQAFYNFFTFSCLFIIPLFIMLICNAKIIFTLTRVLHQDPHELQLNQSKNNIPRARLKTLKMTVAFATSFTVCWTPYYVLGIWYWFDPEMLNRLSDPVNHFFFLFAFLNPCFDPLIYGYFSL
Sequence of KiSS-1 receptor (Homo sapiens) (Q969F8 whole entry, looked up): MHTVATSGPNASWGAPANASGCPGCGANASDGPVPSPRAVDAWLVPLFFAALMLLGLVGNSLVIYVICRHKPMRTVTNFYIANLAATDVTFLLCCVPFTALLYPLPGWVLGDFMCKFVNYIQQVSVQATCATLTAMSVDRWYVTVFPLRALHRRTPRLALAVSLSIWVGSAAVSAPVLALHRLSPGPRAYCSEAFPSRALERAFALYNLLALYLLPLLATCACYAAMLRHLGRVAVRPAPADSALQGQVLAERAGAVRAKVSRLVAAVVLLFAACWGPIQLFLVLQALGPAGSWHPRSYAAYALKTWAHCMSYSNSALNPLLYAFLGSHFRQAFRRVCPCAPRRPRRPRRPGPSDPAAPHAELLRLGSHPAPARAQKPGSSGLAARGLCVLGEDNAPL

CCCCCCCCCCCCCCCC/C=C/C1CC(=O)OC1=O (centres undefined)
Potency [1]: inactive | Potency [2]: inactive | Potency [3]: inactive | outcome [4]: inactive | outcome [5]: inactive | Potency [6]: inactive | Potency [7]: inactive | Potency [8]: inactive | Potency [9]: inactive | Potency [10]: inactive | Potency [11]: inactive | Potency [12]: inactive | Potency [13]: inactive | Potency [14]: inactive | Potency [15]: inactive | Potency [16]: inactive

CCN(CC)CCOC(=O)C(c1ccccc1)c1ccccc1
Potency [1]: inactive | Potency [2]: inactive | Potency [3]: inactive | outcome [4]: inactive | outcome [5]: inactive | Potency [6]: inactive | Potency [7]: inactive | Potency [8]: inactive | Potency [9]: inactive | Potency [10]: inactive | Potency [11]: 7.29 µM (active) | Potency [13]: 0.0103 µM (active) | Potency [14]: inactive | Potency [17]: inactive | Potency [15]: inactive | Potency [18]: inactive

CN(C[C@@H](CC[N+]12CCC(C3CCCCC3)(CC1)CC2)c1ccc(Cl)c(Cl)c1)C(=O)c1cc(C(F)(F)F)cc(C(F)(F)F)c1
Potency [1]: 61.1 µM (active) | Potency [2]: 24.3 µM (active) | Potency [3]: inactive | outcome [4]: inactive | outcome [5]: inactive | Potency [6]: inactive | Potency [7]: inactive | Potency [8]: 36.3 µM (active) | Potency [9]: 40.8 µM (active) | Potency [10]: inactive | Potency [11]: inactive | Potency [13]: 0.0942 µM (active) | Potency [14]: inactive

CC(=O)CC(=O)OC(C)(C)C
Potency [1]: inactive | Potency [2]: inactive | Potency [3]: inactive | outcome [4]: inactive | outcome [5]: inactive | Potency [6]: inactive | Potency [7]: inactive | Potency [8]: inactive | Potency [9]: inactive | Potency [10]: inactive | Potency [11]: inactive | Potency [13]: inactive | Potency [17]: inactive | Potency [18]: inactive | Potency [19]: inactive | Potency [20]: inactive

CN1CCN(C2Cc3ccccc3Sc3ccc(Cl)cc32)CC1 (centres undefined)
Potency [1]: 29.8 µM (active) | Potency [2]: inactive | Potency [3]: inactive | outcome [4]: inactive | outcome [5]: inactive | Potency [6]: inactive | Potency [7]: inactive | Potency [8]: inactive | Potency [9]: inactive | Potency [10]: inactive | Potency [11]: 0.041 µM (active) | Potency [13]: 0.065 µM (active) | Potency [14]: inactive | Potency [15]: inactive | Potency [18]: inactive | Potency [16]: inactive | Potency [20]: 0.133 µM (active)

O=C(O)Cc1ccc2c(c1)C(=O)c1ccccc1CO2
Potency [1]: inactive | Potency [2]: inactive | Potency [3]: inactive | outcome [4]: inactive | outcome [5]: inactive | Potency [6]: inactive | Potency [7]: inactive | Potency [8]: inactive | Potency [9]: inactive | Potency [10]: inactive | Potency [11]: inactive | Potency [12]: inactive | Potency [13]: inactive | Potency [14]: inactive | Potency [18]: inactive | Potency [16]: inactive | Potency [20]: inactive

CC(NN)c1ccccc1 (centres undefined)
activity change, negative = cytotoxicity [1]: -0.107% [at 19 µM] | activity, positive = activation [2]: -1.07% [at 19 µM] | activity change [3]: -0.677% [at 11.8 µM, stronger effect = higher value] | activation [4]: -0.175% [at 15.8 µM] | activation [5]: -1.16% [at 11.8 µM] | activation [6]: -2.41% [at 13.5 µM] | activation [7]: -0.8% [at 13.6 µM] | activity change, negative = cytotoxicity [8]: -4.08% [at 13.5 µM] | activity change, negative = cytotoxicity [9]: 2.75% [at 13.5 µM] | activity change, negative = cytotoxicity [10]: 23.1% [at 13.5 µM] | activity, negative = inhibition [11]: 14.8% [at 12.7 µM] | activation [12]: 1.19% [at 15.9 µM] | activity, negative = inhibition [13]: 10.3% [at 12.6 µM] | activation [17]: -0.272% [at 19 µM] | activity change, negative = inhibition [15]: -6.39% [at 18.9 µM] | activity change, negative = inhibition [18]: 10.7% [at 19 µM] | Potency [19]: inactive | activation [16]: 12.1% [at 19 µM] | activity change, negative = inhibition [20]: 4.23% [at 18.9 µM]

N#CSc1ccc(N)c([N+](=O)[O-])c1
Potency [1]: 43.5 µM (active) | Potency [2]: 24.5 µM (active) | Potency [3]: inactive | outcome [4]: inactive | outcome [5]: inactive | Potency [6]: inactive | Potency [7]: inactive | Potency [8]: inactive | Potency [9]: inactive | Potency [10]: inactive | Potency [11]: inactive | Potency [13]: inactive | Potency [15]: inactive | Potency [18]: inactive | Potency [20]: inactive
